The values below come from PubChem BioAssay (NCI).

The panel holds about 83,000 compounds, 20% with a hit somewhere; the sample as a whole holds those more often.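 96-well plates, one dose, 48 hours. Percent growth reported; active if below 10.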 A number with no mark means an inactive call. Active and inactive are the calls of the source.

Test systems include HCT-15 colon; HT29 colon; SNB-75 CNS; SNB-19 CNS; U251 CNS; PC-3 prostate; SK-MEL-5 melanoma; UACC-62 melanoma; LOX IMVI melanoma; SK-MEL-28 melanoma; SK-MEL-2 melanoma; EKVX NSCLC; UO-31 renal; TK-10 renal; ACHN renal; CAKI-1 renal; A498 renal; CCRF-CEM leukemia; MOLT-4 leukemia; SN12C renal.
Holding throughout (assay): NCI-60 one-dose screen, 48 h (100 = growth as untreated, 0 = no growth, -100 = all killed)
Holding throughout (conditions): 10 µM unless noted

As for `CCn1cc(C(=O)N/N=C/c2ccc(Br)cc2)c(=O)c2cc(F)c(N3CCNC(C)C3)c(F)c21` (stereo unspecified), the growth is -18.9% (active) in the experiment on HCT-15 colon; -31.7% (active) in the experiment on HT29 colon; 85.6% in the experiment with SNB-75 CNS; 54.5% with SNB-19 CNS; 1.38% (active) in the experiment with U251 CNS; 68.3% in the experiment with PC-3 prostate. The growth with SK-MEL-5 melanoma was 82.4%; with UACC-62 melanoma, 101%; in the experiment with LOX IMVI melanoma it was -78.2% (active); in the experiment with SK-MEL-28 melanoma it was 91.2%; with SK-MEL-2 melanoma, 97.7%; in the experiment with EKVX NSCLC, 86.9%. Besides, the growth in the experiment on UO-31 renal is 68.4%; with TK-10 renal it was 99.6%; in the experiment on ACHN renal, 88.8%; with CAKI-1 renal, 68.5%; in the experiment on A498 renal it was 98%; in the experiment with CCRF-CEM leukemia, 29.7%. Moreover, the growth in the experiment with MOLT-4 leukemia is 22%.

With `COc1ccc(C2=Nc3c/c(=C\c4c(O)[nH]c5cc(Cl)ccc45)ccc3=N2)cc1`, the growth in the experiment on HCT-15 colon was 55.8%; in the experiment on HT29 colon, 39.8%; with SNB-75 CNS it was 41.6%; in the experiment with SNB-19 CNS, 95.1%; in the experiment with U251 CNS it was 74.3%; in the experiment with PC-3 prostate, 43.3%. Besides, the growth in the experiment with SK-MEL-5 melanoma was 60.7%; in the experiment with UACC-62 melanoma it was 67.5%; in the experiment with LOX IMVI melanoma, 90.6%; in the experiment on SK-MEL-28 melanoma, 47%; with SK-MEL-2 melanoma it was 54.4%; with EKVX NSCLC, 80.7%. The growth was 58.6% in the experiment on UO-31 renal; 114% in the experiment with TK-10 renal; 76.9% in the experiment with ACHN renal; 75.9% in the experiment on CAKI-1 renal; 68.5% with A498 renal; 54.8% with CCRF-CEM leukemia. Further, the growth with MOLT-4 leukemia was 83.9%.

Regarding `Cc1cc(N2CCN(C)CC2)nc(NCc2cc(Nc3ccnc4cc(Cl)ccc34)ccc2F)n1`, the growth in the experiment on HCT-15 colon was -17.6% (active); in the experiment on HT29 colon, -56.1% (active); in the experiment with SNB-75 CNS it was 21.2%; in the experiment on SNB-19 CNS it was 34.3%; in the experiment with U251 CNS it was -51.3% (active); in the experiment with SK-MEL-5 melanoma, -98% (active). Moreover, the growth is -59.1% (active) in the experiment on UACC-62 melanoma; -70.1% (active) in the experiment on LOX IMVI melanoma; -75.4% (active) in the experiment on SK-MEL-28 melanoma; -67.8% (active) in the experiment on SK-MEL-2 melanoma; 27.4% in the experiment on EKVX NSCLC; -20.8% (active) in the experiment on SN12C renal. In addition, the growth in the experiment on UO-31 renal is -27.1% (active); in the experiment with TK-10 renal it was -29.5% (active); in the experiment on ACHN renal, -10.6% (active); with CAKI-1 renal, 12.9%; with A498 renal, -40.7% (active); in the experiment with CCRF-CEM leukemia, -4.6% (active). Also, the growth with MOLT-4 leukemia is 10.2%.

On to `CCOC(=O)CSc1nc2sc3c(c2c(=O)n1-c1ccc([N+](=O)[O-])cc1)CCCCC3`, for which the growth was 85.1% with HCT-15 colon; 78.6% in the experiment with HT29 colon; 11% in the experiment with SNB-75 CNS; 78.8% in the experiment with SNB-19 CNS; 53.5% in the experiment with U251 CNS; 73.2% with PC-3 prostate. Also, the growth was 74.9% in the experiment on UACC-62 melanoma; 79.6% with LOX IMVI melanoma; 84.1% with SK-MEL-28 melanoma; 90.9% with SK-MEL-2 melanoma; 82.8% in the experiment with EKVX NSCLC; 84.3% in the experiment with SN12C renal. The growth in the experiment on UO-31 renal was 71.4%; in the experiment on TK-10 renal, 84.7%; with ACHN renal, 52.8%; with CAKI-1 renal, 51.2%; in the experiment on CCRF-CEM leukemia, 89%; with MOLT-4 leukemia, 97%.

For `NC(=O)c1ccc(NC(=O)c2oc3ccccc3c2-c2cnn(-c3ccccc3)c2)cc1`, the growth was 43.2% [50 µM] with HCT-15 colon; 2.07% [50 µM] (active) with HT29 colon; -25.5% [50 µM] (active) in the experiment on SNB-75 CNS; 2.3% [50 µM] (active) with SNB-19 CNS; -19.2% [50 µM] (active) with U251 CNS; 6.29% [50 µM] (active) with PC-3 prostate. Besides, the growth with SK-MEL-5 melanoma was 4.65% [50 µM] (active); with UACC-62 melanoma, 45.3% [50 µM]; in the experiment with LOX IMVI melanoma, -22.6% [50 µM] (active); in the experiment with SK-MEL-28 melanoma, 25.6% [50 µM]; in the experiment with SK-MEL-2 melanoma, 61.5% [50 µM]; in the experiment on EKVX NSCLC it was 7.54% [50 µM] (active). The growth in the experiment with UO-31 renal was -1.76% [50 µM] (active); in the experiment on TK-10 renal, 44.5% [50 µM]; in the experiment with ACHN renal, -11.1% [50 µM] (active); in the experiment on CAKI-1 renal, -29.4% [50 µM] (active); with A498 renal, 16.4% [50 µM]; with CCRF-CEM leukemia, 73.1% [50 µM]. Further, the growth in the experiment with MOLT-4 leukemia was 61.2% [50 µM].

Regarding `CCN1CCN(CC(=O)Nc2nc3ccc(NCc4ccc(Br)cc4)cc3s2)CC1`, the growth in the experiment with HCT-15 colon was -18.8% (active); in the experiment with HT29 colon it was 2.33% (active); with SNB-75 CNS, 89.4%; with SNB-19 CNS, 76.3%; in the experiment with U251 CNS, 52.9%; in the experiment on PC-3 prostate, 44.6%. The growth is -47.1% (active) with UACC-62 melanoma; -76.4% (active) with LOX IMVI melanoma; -66.6% (active) with SK-MEL-28 melanoma; 55.4% with SK-MEL-2 melanoma; 68.2% in the experiment with EKVX NSCLC; 63.8% with SN12C renal. Moreover, the growth is 59.5% in the experiment with UO-31 renal; 87% with TK-10 renal; 74.6% with ACHN renal; 35.5% in the experiment on CAKI-1 renal; 88.8% with A498 renal; 34.2% in the experiment on CCRF-CEM leukemia.

Take `COc1ccc2nc3ccccc3c(NCc3ccccc3)c2c1`: the growth was 13.1% in the experiment on HCT-15 colon; 8.49% (active) with HT29 colon; 45.5% with SNB-75 CNS; 24.2% with SNB-19 CNS; 22.9% in the experiment with U251 CNS; 28.6% in the experiment with PC-3 prostate. For the same molecule, the growth with UACC-62 melanoma is 45.9%; with LOX IMVI melanoma it was -31.1% (active); with SK-MEL-28 melanoma, 49.7%; in the experiment on SK-MEL-2 melanoma it was 47.9%; with EKVX NSCLC, 26.9%; in the experiment on SN12C renal it was 22.4%. Moreover, the growth in the experiment on UO-31 renal is 13.8%; in the experiment with TK-10 renal, 38.7%; in the experiment with ACHN renal it was 12.8%; in the experiment on CAKI-1 renal, 25.8%; with A498 renal, -14.3% (active); with CCRF-CEM leukemia, 33.4%. Moreover, in the experiment on MOLT-4 leukemia, the growth was 8.01% (active).
